Measurements published in PubChem BioAssay (NCI).
The panel holds about 83,000 compounds, 20% with a hit somewhere; the sample as a whole holds those more often.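 Treatment: one concentration, 48 hours, 96-well format. Scoring: percent growth, with anything below 10 considered active.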 Active and inactive are the calls of the source.

Tests used:
Test in all cases: NCI-60 one-dose screen, 48 h (100 = growth as untreated, 0 = no growth, -100 = all killed)
Conditions in all cases: 10 µM unless noted
[1] = tested on: NCI-H23 lung
[2] = tested on: NCI-H226 lung
[3] = tested on: NCI-H322M lung
[4] = tested on: HOP-62 NSCLC
[5] = tested on: NCI-H460 lung
[6] = tested on: HOP-92 NSCLC
[7] = tested on: NCI-H522 lung
[8] = tested on: A549/ATCC NSCLC
[9] = tested on: 786-0 renal
[10] = tested on: COLO 205 colon

Measured: growth

CN1CCN(CCCOc2ccc3nc(Nc4ccc(Cl)c(C(F)(F)F)c4)ccc3c2)CC1
active: [10] -40.7%
inactive: [1] 67.3% | [2] 88.9% | [3] 53.6% | [4] 57.8% | [5] 44.4% | [6] 43% | [7] 90.2% | [8] 55.3% | [9] 68.6%

Cc1ccc(-c2csc(NC(=O)CCCCl)n2)cc1
inactive: [1] 93.1% | [2] 78.5% | [3] 87.4% | [4] 101% | [5] 103% | [6] 74.8% | [7] 83.5% | [8] 90.5% | [9] 87.3% | [10] 112%

CCOC(=O)c1cn2c3c(cccc3c1=O)C(=O)/C(=C/c1cccc(Cl)c1Cl)C2
inactive: [1] 93% | [2] 83% | [3] 97.4% | [4] 81.8% | [5] 107% | [6] 63.8% | [7] 73.1% | [8] 98.2% | [9] 90.6% | [10] 117%

C=C1CCC2C3(C)COC(c4ccc(N(C)C)cc4)OC3CCC2(C)C1C/C=C1/C(=O)OCC1O (stereo not given)
inactive: [1] 66.4% | [2] 109% | [3] 83.1% | [4] 108% | [5] 74.2% | [6] 68.9% | [7] 74.2% | [8] 52% | [9] 96% | [10] 19.5%

c1ccc(-c2nc(N3CCNCC3)c3nc(-c4ccccc4)oc3n2)cc1
active: [1] -56.6% | [2] -61.3% | [4] -78.2% | [5] -73.7% | [7] -82.1% | [8] -77.2% | [9] -98.7% | [10] -84%
inactive: [3] 82% | [6] 42%

Cc1ccc(CSC(=N)N)cc1C
inactive: [1] 108% | [2] 104% | [3] 111% | [4] 110% | [5] 109% | [6] 67.4% | [7] 101% | [8] 103% | [9] 103% | [10] 107%

CN(C)c1oc(C2OC2c2ccccc2)nc1C#N (stereo not given)
inactive: [1] 95.2% | [2] 80.7% | [3] 81.6% | [4] 75.6% | [5] 109% | [6] 79% | [7] 87.7% | [8] 90.8% | [9] 102% | [10] 94.5%

NC(=O)c1c(NC(=S)Nc2ccc(OC(F)(F)F)cc2)sc2c1CCC1(C2)OCCO1
inactive: [1] 94.7% | [2] 92.9% | [3] 89.2% | [4] 99.9% | [5] 99.1% | [6] 96.3% | [7] 83% | [8] 97.3% | [9] 98.5% | [10] 108%

CCCCCc1cc[n+](CC(=O)c2ccc([N+](=O)[O-])cc2)cc1
active: [10] -5.18%
inactive: [1] 69.6% | [2] 96.5% | [3] 107% | [4] 79.8% | [5] 49.6% | [6] 51.7% | [7] 45.7% | [8] 78.9% | [9] 96.5%

Cc1cc(N/N=C/c2nc(-c3ccc(Br)cc3)oc2C)c2cc(Br)ccc2n1
active: [5] -13.1%
inactive: [1] 103% | [2] 113% | [3] 82.8% | [4] 105% | [6] 78.8% | [7] 48% | [8] 32.8% | [9] 29.2% | [10] 99.7%

COc1cc(/C(C#N)=C/c2ccc3c(c2OC)OCO3)cc2c1OCO2
active: [5] 9.09% | [7] -19.1% | [10] -3.05%
inactive: [1] 30.9% | [2] 89.9% | [3] 35.2% | [4] 31.2% | [6] 61.2% | [8] 27.9% | [9] 33.7%

COc1ccc2c(c1)NC1=C(C(=O)OC1)C2c1cc(OC)c2c(c1)OCO2 (stereo not given)
inactive: [1] 33% | [2] 34% | [3] 52.4% | [4] 43.2% | [6] 43.8% | [8] 12% | [9] 22.3%
active: [5] 4.54% | [7] -13.1% | [10] -56.9%

COc1cc([N+](=O)[O-])c2ncccc2c1O
active: [1] -9.28% | [2] 5.16% | [3] 2.58% | [4] 5.92% | [5] 2.09% | [8] -16.5% | [10] -67.8%
inactive: [6] 79.4% | [7] 42.5% | [9] 108%
